Screening results as filed in PubChem BioAssay.
Shiga inhibitor: blocks Shiga toxin action in Vero cells. inhibition, % at 38.7 µM. Vero cells, Shiga toxin protein synthesis inhibition reporter. 290,000 compounds, 9.2% hits. AID 2315; in the data active means inhibition mostly above about 28%, no sharp cut-off; inactive means mostly below about 43%; further: 0% is about no effect
Tb PYK inh: blocks Trypanosoma brucei pyruvate kinase | 410,000 compounds, 0.12% hits | TbPYK enzyme, Kinase-Glo Plus ATP luminescence, 45 min | Potency, µM (titrated, usually from 76.8 µM), inactives show top-dose activity, negative = inhibition, hits mostly inhibitors | Q57TT1 | AID 624173; further: potency means the concentration at half of the fitted maximal effect; on the % scale 0 is the no-effect control and ±100 the full control effect; nearly all actives have a fitted effect of over 50% in size
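In this concentration-response screen, enzyme-free wells defined baseline while DMSO plates tracked drift. Each reaction combined TbPYK, substrate, compound and 130 uM ADP for 45 min at room temperature. Kinase-Glo Plus luminescence gave the signal.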
RE007 growth inh: less growth of the S. pombe RE007 Vpr strain. S. pombe RE007 Vpr strain, BacTiter-Glo ATP luminescence, 24 h. Potency, µM (top dose mostly 92.2 µM), for the others: top-dose activity change, negative = less growth, actives largely listed as inhibitors. 360,000 compounds, 0.21% hits. AID 651644; active means well fitted falling curve with a large enough effect; further: potency means the concentration at half of the fitted maximal effect; on the % scale 0 is the no-effect control and ±100 the full control effect; nearly all actives have a fitted effect of over 50% in size
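Fission yeast RE007 carrying one integrated HIV-1 vpr copy, seeded at OD 0.01 in PMG+AL medium with 23 nL pinned compound. Grown 24 h at 30 degrees; viability read by BacTiter-Glo luminescence after 5 min.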
LmPK inh: LmPK (Leishmania mexicana) enzyme inhibition. Potency, µM (series often up to 57.5 µM), for the others: at the highest dose activity change, negative = inhibition, actives largely listed as inhibitors. 290,000 compounds, 0.37% hits. purified LmPK, Kinase-Glo ATP luminescence, 1 h; further: potency means the concentration at half of the fitted maximal effect; on the % scale 0 is the no-effect control and ±100 the full control effect
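Screened at intermediate enzyme activity to detect both inhibitors and activators: LmPK at 0.1 nM, with a 0.5 nM enzyme column as activation reference. PEP 0.5 mM, ADP 0.1 mM; ATP detected by luminescence after 1 h.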
Cycloheximide cs: affects cycloheximide protein synthesis inhibition readout, counter-screen | cell reporter, cycloheximide protein synthesis inhibition counterscreen | max response, % | 300,000 compounds, 12% hits | AID 2314; in the data active means max response mostly above about 13%, no sharp cut-off; inactive means mostly below about 14%; further: read at 38.3 µM for the half of the compounds with a filed dose; 0% is about no effect
FBPA Giardia inh: Giardia lamblia aldolase inhibition | A8B2U2 | 290,000 compounds, 0.71% hits | Potency, µM (highest dose often 59.6 µM), without a hit: top-dose activity, negative = inhibition, actives largely listed as inhibitors | purified Giardia FBPA; further: potency means the concentration at half of the fitted maximal effect; on the % scale 0 is the no-effect control and ±100 the full control effect; nearly all actives have a fitted effect of over 55% in size
Target sequence (A8B2U2 whole entry, looked up): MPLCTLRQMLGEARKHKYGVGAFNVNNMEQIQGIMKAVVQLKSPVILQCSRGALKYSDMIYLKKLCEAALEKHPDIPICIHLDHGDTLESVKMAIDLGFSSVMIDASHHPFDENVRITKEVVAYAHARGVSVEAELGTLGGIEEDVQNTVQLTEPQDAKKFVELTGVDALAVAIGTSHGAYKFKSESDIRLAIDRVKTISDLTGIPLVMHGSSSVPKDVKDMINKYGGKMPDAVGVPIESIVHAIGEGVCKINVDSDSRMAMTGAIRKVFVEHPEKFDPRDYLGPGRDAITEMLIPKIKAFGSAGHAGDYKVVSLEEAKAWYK
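Giardia FBPA (40 nM reagent) was preincubated 10 min at RT with compound (up to 57.5 uM final), then substrate plus GAPDH/TPI/NAD/arsenate coupling system with diaphorase/resazurin was added; resorufin fluorescence (525/598 nm) was read after 20 min.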
Numbers without * were called inactive. Shown is part of a subset that was picked to be rich in hits. Unless noted, the call rests on the fitted dose curve; in most records, active means well fitted curve in the direction sought with a large enough effect; inconclusive means small, poorly fitted or top-dose-only effect, or another doubt; inactive means no such curve, though single readings can be large; an effect the other way counts as inactive or inconclusive.

For CCNc1ncc2nc(-c3cc(F)cc(F)c3)c(=O)n(CCOC)c2n1 the results were FBPA Giardia inh 0%.
`O=C(N/N=C1/CCCc2ccccc21)c1cc([N+](=O)[O-])cc([N+](=O)[O-])c1` gave Shiga inhibitor -3, LmPK inh 0%, Cycloheximide cs -2 and FBPA Giardia inh -3%.
COC1=C(Nc2ccc(C)cc2)C(=O)c2ccccc2C1=O was read as Shiga inhibitor 102*, Tb PYK inh -5%, RE007 growth inh inconclusive, LmPK inh -13%, Cycloheximide cs 53* and FBPA Giardia inh inconclusive.
CCc1ccc(NC(=O)CSc2nc3c(sc4ccccc43)c(=O)n2CCCOC(C)C)cc1 was read as Tb PYK inh 2%.
`CCOC(=O)c1cc(NC(=O)Nc2cc(C)ccn2)c(C)nc1C` gave Shiga inhibitor 39*, Tb PYK inh 5%, RE007 growth inh -2%, LmPK inh 4%, Cycloheximide cs 14 and FBPA Giardia inh 13%.
Nc1c(C(=O)c2ccccc2)sc2nsc(SCCN3CCCC3)c12 was read as Shiga inhibitor 104*, Tb PYK inh -2%, RE007 growth inh -5%, LmPK inh -5%, Cycloheximide cs 40* and FBPA Giardia inh 1%.
Screening O=C(O)C1CCCCC1C(=O)N1CC=C(c2ccccc2)CC1 (centres undefined) returned Shiga inhibitor 53*, Tb PYK inh -5%, RE007 growth inh -7%, LmPK inh -5%, Cycloheximide cs 27* and FBPA Giardia inh -1%.
For CN(CC(=O)Nc1ccc(OC(F)(F)F)cc1)C(=O)Cc1cccs1 the results were Tb PYK inh -4% and RE007 growth inh 2%.
O=C(O)CCc1ccc(-c2ccc(Br)cc2)o1 was read as Shiga inhibitor 39*, Tb PYK inh inconclusive, RE007 growth inh inconclusive, LmPK inh -15%, Cycloheximide cs 9 and FBPA Giardia inh -1%.
Screening Oc1cccc(/C=N\Nc2nncc(-c3ccccc3)n2)c1 returned Shiga inhibitor 50*, Tb PYK inh -12%, RE007 growth inh 6%, LmPK inh -2%, Cycloheximide cs 64* and FBPA Giardia inh 1%.
Screening Cc1ccc(Cl)cc1NC(=O)Cn1c(SCC(=O)NCc2ccccc2)nc2ccccc21 returned Tb PYK inh 1%.
CCCCOc1ccc(CN2CCN(CCO)CC2)cc1 was read as Shiga inhibitor 24, Tb PYK inh -5%, RE007 growth inh -5%, LmPK inh 0%, Cycloheximide cs 29* and FBPA Giardia inh -10%.
`O=C(O)CCc1ccc(-c2ccc(Cl)cc2)n1-c1cccc(C(F)(F)F)c1` gave Tb PYK inh -17%.
For Cc1onc(-c2ccccc2)c1C(=O)NCCSCc1ccco1 the results were Tb PYK inh -2% and RE007 growth inh 5%.
`CO[C@H]1CC[C@@]2(C)[C@@H](CC[C@@H]3[C@@H]2CC[C@@]2(C)[C@H]3C[C@H](C(=O)N[C@@H](CCCN=C(N)N)C(=O)NCC(=O)N[C@@H](CC(=O)O)C(N)=O)O[C@]23CCCO3)C1` gave Tb PYK inh 1% and RE007 growth inh 17%.
COc1cccc(/C=N/NC(=O)CNC(=O)/C=C\c2ccccc2)c1O was read as Shiga inhibitor 41*, Tb PYK inh 0%, RE007 growth inh -6%, LmPK inh 6% and Cycloheximide cs 28*.
For O=C(/C=C/c1cccnc1)c1cccc(O)c1 the results were Shiga inhibitor -5, Tb PYK inh -8%, RE007 growth inh 5%, LmPK inh -6%, Cycloheximide cs -2 and FBPA Giardia inh -25%.
`COc1ccc2c(c1)Cc1sc(NC(=O)c3ccc(Cl)cc3)nc1-2` gave Tb PYK inh -26%.
